This is an account of results in PubChem BioAssay AID2073 (Sanford-Burnham Center for Chemical Genomics, 2009).

About 570 (0.2%) of roughly 290,000 compounds were called active. Roughly 1% stayed inconclusive and do not appear here. The sample holds actives, similar compounds and a random draw of the others, so the mix is not that of the screen. Cut-off read from the data, not from the text of the source: active = inhibition mostly above about 51% (no sharp cut-off); inconclusive = no clear call, values can overlap the other calls; inactive = mostly below about 53%.

For the assay, the target named is Voltage-dependent N-type calcium channel subunit alpha-1B (Homo sapiens) (UniProt Q00975). The assay is described as follows: disruptors of CaV2.2 binding to Mint1 – biochemical, HTRF (AID 2073). The note with it: HTRF protein-protein interaction, Mint1-CaV2.2, at 20 µM, stronger effect = higher value.
Setting [1] is: measured here: average of repeat tests.

Sequence of Voltage-dependent N-type calcium channel subunit alpha-1B (Homo sapiens) (Q00975 whole entry, looked up): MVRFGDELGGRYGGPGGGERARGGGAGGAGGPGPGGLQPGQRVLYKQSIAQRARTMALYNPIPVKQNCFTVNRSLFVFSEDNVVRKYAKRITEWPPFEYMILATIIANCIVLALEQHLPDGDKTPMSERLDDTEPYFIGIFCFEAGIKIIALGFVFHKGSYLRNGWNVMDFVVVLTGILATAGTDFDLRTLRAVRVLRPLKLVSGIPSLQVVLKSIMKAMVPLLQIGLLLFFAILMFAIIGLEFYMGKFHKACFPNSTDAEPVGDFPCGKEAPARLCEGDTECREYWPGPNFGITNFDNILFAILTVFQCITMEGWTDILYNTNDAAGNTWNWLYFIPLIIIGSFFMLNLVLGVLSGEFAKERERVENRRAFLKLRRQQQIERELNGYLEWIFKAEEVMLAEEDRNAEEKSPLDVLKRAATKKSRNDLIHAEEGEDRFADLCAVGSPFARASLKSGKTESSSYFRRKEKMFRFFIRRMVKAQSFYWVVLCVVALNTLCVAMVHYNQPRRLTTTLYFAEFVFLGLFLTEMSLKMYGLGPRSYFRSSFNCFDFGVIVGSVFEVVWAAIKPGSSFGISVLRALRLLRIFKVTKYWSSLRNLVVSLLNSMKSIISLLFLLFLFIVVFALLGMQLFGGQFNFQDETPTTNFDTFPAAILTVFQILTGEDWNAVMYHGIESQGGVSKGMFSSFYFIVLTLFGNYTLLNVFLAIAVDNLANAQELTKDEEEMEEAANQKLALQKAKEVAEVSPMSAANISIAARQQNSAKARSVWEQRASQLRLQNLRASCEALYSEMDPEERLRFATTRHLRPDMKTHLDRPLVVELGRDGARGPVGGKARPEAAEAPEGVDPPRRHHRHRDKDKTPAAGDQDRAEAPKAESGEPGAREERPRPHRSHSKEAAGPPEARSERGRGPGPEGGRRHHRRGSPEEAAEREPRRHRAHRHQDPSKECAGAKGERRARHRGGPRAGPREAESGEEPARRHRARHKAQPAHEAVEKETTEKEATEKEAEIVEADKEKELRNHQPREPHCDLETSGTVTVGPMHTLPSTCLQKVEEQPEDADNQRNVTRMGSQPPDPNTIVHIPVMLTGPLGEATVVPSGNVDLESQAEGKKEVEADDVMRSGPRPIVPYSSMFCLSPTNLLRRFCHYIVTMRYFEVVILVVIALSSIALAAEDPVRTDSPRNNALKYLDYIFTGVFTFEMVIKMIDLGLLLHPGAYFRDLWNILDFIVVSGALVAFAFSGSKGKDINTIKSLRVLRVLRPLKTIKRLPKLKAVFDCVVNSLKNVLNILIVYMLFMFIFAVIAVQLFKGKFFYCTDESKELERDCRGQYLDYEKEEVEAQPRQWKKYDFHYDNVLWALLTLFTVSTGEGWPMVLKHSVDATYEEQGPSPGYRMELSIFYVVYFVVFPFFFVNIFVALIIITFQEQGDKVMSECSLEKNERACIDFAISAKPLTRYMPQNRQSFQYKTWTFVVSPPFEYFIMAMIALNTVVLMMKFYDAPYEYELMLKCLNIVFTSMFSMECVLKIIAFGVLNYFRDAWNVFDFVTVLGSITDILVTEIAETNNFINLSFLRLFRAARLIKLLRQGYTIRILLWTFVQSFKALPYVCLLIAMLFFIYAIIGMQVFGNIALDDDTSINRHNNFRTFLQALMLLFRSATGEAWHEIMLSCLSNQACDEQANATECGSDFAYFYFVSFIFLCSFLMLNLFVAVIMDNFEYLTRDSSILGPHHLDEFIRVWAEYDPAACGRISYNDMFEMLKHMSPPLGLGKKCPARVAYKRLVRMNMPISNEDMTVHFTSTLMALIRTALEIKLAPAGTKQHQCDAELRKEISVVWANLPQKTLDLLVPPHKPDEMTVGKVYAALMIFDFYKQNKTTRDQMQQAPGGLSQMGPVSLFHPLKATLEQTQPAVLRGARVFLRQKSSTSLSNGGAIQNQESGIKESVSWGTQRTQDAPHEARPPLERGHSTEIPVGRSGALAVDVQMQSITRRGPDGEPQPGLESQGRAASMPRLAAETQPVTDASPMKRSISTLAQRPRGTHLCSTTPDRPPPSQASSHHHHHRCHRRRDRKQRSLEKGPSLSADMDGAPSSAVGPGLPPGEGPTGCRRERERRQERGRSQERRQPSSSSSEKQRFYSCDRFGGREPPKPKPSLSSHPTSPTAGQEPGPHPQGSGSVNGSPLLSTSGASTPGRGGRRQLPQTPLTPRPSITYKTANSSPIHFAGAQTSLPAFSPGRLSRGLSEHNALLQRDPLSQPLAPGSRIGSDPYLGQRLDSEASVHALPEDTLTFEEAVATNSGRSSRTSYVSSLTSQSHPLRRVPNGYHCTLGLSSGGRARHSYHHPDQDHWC

Regarding `COc1ccc(C2CC(=O)N3CN(c4ccc(C)c(Cl)c4)CSC3=C2C#N)cc1` (configuration not stated), the inhibition is 80.8% (inactive). The inhibition under setting [1] stood at 11.1%.

For the compound `CN(C)S(=O)(=O)c1cccc(NC(=S)Nc2cccc3cnccc23)c1`, the inhibition is 51.6% (active).

`O=C(N/N=C/c1ccc([N+](=O)[O-])o1)c1cc(-c2ccncc2)nc2ccccc12`: the inhibition was 20.1% (inactive).

With `N#CC(C#N)=c1ccc2c(c1)N1C3=C(CCCC3)CC3CCCCC31N=2` (configuration not stated), the inhibition is -36.3% (inactive).

On to `O=C(Nc1cccc(S(=O)(=O)NC2=NCCCCC2)c1)c1cc(-c2ccco2)nc2ccccc12`, for which the inhibition was 40.5% (inactive).

For `COc1cc(/C=C(/C#N)c2nc(-c3cc4ccccc4oc3=O)cs2)cc([N+](=O)[O-])c1O`, the inhibition was 80.7% (active).

`CCOC(=O)c1ccc(N2C(=O)c3n[nH]c(-c4ccco4)c3C2c2ccc([N+](=O)[O-])cc2)cc1` (configuration not stated): the inhibition was 71.1% (active).

On to `COC(=O)/C=C1/SC(=Nc2ccc(C)cc2C)NC1=O`, for which the inhibition is 0.9% (inactive).

Turning to `Cn1c(=O)c(C(=O)COC(=O)c2cc(-c3ccccc3)nc3ccccc23)c(N)n(Cc2ccccc2)c1=O`, the inhibition was 26.2% (inactive).

Regarding `CSc1nc(-c2ccco2)cc(-c2ccccc2)c1C#N`, the inhibition was 15.4% (inactive).

Turning to `CCn1c(SCC(=O)N2CCC(C)CC2)nc2c1c(=O)n(C)c(=O)n2C`, the inhibition was 2.5% (inactive).

Turning to `CNC(=S)N1CCN=C1Nc1nc(C)cc(C)n1`, the inhibition is 3.5% (inactive).

For `CCc1ccccc1NC(=S)NC1CC2CCC(C1)N2Cc1ccc(F)cc1` (configuration not stated), the inhibition is -9.8% (inactive).

In the case of `Nc1nnnn1/N=C/c1ccccc1OCc1ccc(Cl)cc1`, the inhibition is 0.5% (inactive).

For the compound `Cc1ccc(-c2[nH]c(-c3ccc(C(=O)O)cc3)nc2-c2ccccc2)cc1`, the inhibition is 47.8% (inactive).

`COc1ccc(-n2nc(C(=O)NCC(=O)NCCCN3CC(C)CC(C)C3)c3ccccc3c2=O)cc1` (configuration not stated): the inhibition was 3.3% (inactive).

For the compound `CCOc1ccc(N(CC(=O)NCc2ccco2)S(C)(=O)=O)cc1`, the inhibition is 13.2% (inactive).

For `CCOC(=O)C1=C(Cc2ccc(C)cc2)C(=O)c2ccccc2C1=O`, the inhibition is 36% (inactive).

With `CCCCCCc1ccc(N2C[C@H](CCCCC)[C@@H](CC(=O)NCc3ccc(OC)cc3)C2=O)cc1`, the inhibition is 10.1% (inactive).

In the case of `O=C(Nc1ccc(F)cc1)Nc1nnc(-c2ccncc2)s1`, the inhibition was 50.5% (inactive). Besides, the inhibition under setting [1] was found to be 37.8%.

Consider `Cc1cccc(COCC(Cc2ccccc2)N2CCN(C(=O)c3cccc(Cl)c3)CCC2=O)c1` (configuration not stated), for which the inhibition is 1.7% (inactive).

As for `Cc1nc(C)c(C(=O)OCC(=O)N2CCN(c3ccccc3)CC2)s1`, the inhibition is -4.9% (inactive).

In the case of `COc1ccc(CCNCC(=O)Nc2c(C)cc(C)cc2C)cc1OC`, the inhibition is -6.8% (inactive).

Take `Cc1nnc(NC(=O)Nc2cccc(Cl)c2)s1`: the inhibition is -1.9% (inactive).

As to `Cc1nn(C)c(Cl)c1CN1CCC(CO)(CC2CCCCO2)CC1` (configuration not stated), the inhibition was 6.5% (inactive).

In the case of `Cc1ccc(-c2csc(C3=C(O)CN(NC(=O)c4ccc([N+](=O)[O-])cc4)C3=N)n2)cc1`, the inhibition was 25.8% (inactive).

Consider `NC(=S)n1[nH]c(-c2ccc([N+](=O)[O-])cc2)c(N=Nc2ccc(O)cc2)c1=O`, for which the inhibition was -5.9% (inactive).

For the compound `O=C(O)CCNS(=O)(=O)c1ccc(Oc2ccccc2)cc1`, the inhibition is -1.3% (inactive).

Regarding `COc1ccc(Nc2nc3[nH]c(=O)cc(O)c3s2)cc1`, the inhibition is 87.5% (inactive). In addition, the inhibition under setting [1] was found to be 17.2%.

With `Cc1ccc(C(=S)NCS(=O)(=O)c2ccc(C)cc2)cc1`, the inhibition is 28% (inactive).

Turning to `COc1ccc(/C=N/NC(=O)c2ccc(CN3C(=O)c4cccc5cccc3c45)cc2)cc1O`, the inhibition was 71.7% (inactive). In addition, the inhibition under setting [1] was 39.7%.

As to `O=C(COC(=O)/C=C/c1ccco1)NCc1ccco1`, the inhibition was 53.7% (active).

As to `O=C(NN1C(=O)C2C(C1=O)C1C=CC2C12CC2)c1ccncc1` (configuration not stated), the inhibition is 6% (inactive).

As to `CSc1nc(N(CCO)CCO)c2sc3nc(-c4ccco4)c4c(c3c2n1)CCC4`, the inhibition was 72.4% (active).

As for `CCCCCCC(=O)N(O)C1CC(=O)N(c2ccccc2)C1=O` (configuration not stated), the inhibition is 65.6% (active).

Take `CCOC(=O)c1sc2nc3c(SCC(=O)O)cc(C(=O)c4ccccc4O)cn3c(=O)c2c1C`: the inhibition was 53.3% (active).

Take `CCc1cc(C(=O)N2CCCC(C(=O)c3ccc(C(F)(F)F)cc3)C2)n(C)n1` (configuration not stated): the inhibition was 5.5% (inactive).

Take `COCCCN=C1NN=C(c2cc(C)n(Cc3ccco3)c2C)CS1`: the inhibition was 24.8% (inactive).

As for `CN(C)[C@@H]1C(=O)C(C(N)=O)=C(O)[C@@]2(O)C(=O)C3=C(O)c4c(O)ccc(Cl)c4[C@@H](O)[C@H]3C[C@@H]12`, the inhibition was 56.1% (active).

For `COc1cccc(C(=O)NC2CC3CCCC(C2)N3CC(=O)Nc2ccc(N(C)C)cc2)c1` (configuration not stated), the inhibition is -12.2% (inactive).

For the compound `COc1cc(/C=C/c2ccc3cccc(O)c3n2)cc(OC)c1OC`, the inhibition is 24.9% (inactive).

For `Fc1cccc(Cl)c1CNc1ccc(N2CCCC2)cc1`, the inhibition was 54% (active).

Consider `Cc1ccc(C(=O)O)cc1-c1ccc(/C=C2\SC(=O)N(CC(=O)Nc3ccccc3)C2=O)o1`, for which the inhibition is 24% (inactive).

In the case of `O=C(/C(=N/N=C/c1ccc(O)c(O)c1)c1ccccc1)c1ccccc1`, the inhibition is -21.8% (inactive).

Take `CSc1cccc(NC(=O)C2CCN(C(=O)c3ccccc3C)CC2)c1`: the inhibition is 3.1% (inactive).

As for `N#CC1=C(N)Nc2ncnn2C1c1ccc([N+](=O)[O-])cc1` (configuration not stated), the inhibition was -11.4% (inactive).

As to `CC1CCN(C(=O)C2CCCN(S(=O)(=O)c3cccc4nsnc34)C2)CC1` (configuration not stated), the inhibition was 5.2% (inactive).

`O=C1N/C(=C/c2ccc(N3CCOCC3)o2)C(=O)N1c1ccccc1`: the inhibition is 44.8% (inactive).

With `O=P(c1ccccc1)(c1ccccc1)C(O)c1ccco1` (configuration not stated), the inhibition was -0.2% (inactive).

`CCc1c(C(C)S(=O)(=O)c2ccccc2)[nH]c(=O)n1CC` (configuration not stated): the inhibition is -7.8% (inactive).

`Cc1ccnc(NS(=O)(=O)c2ccc(NC(=O)C3CCCO3)cc2)n1` (configuration not stated): the inhibition was -3% (inactive).

For `CCc1nnc(NS(=O)(=O)c2ccc(NCc3cc(Br)ccc3O)cc2)s1`, the inhibition is -6.2% (inactive).

Consider `Fc1cccc(Cl)c1CNn1cn[nH]c1=S`, for which the inhibition was -3% (inactive).

For the compound `COC(=O)C1=C(C(=O)OC)[C@@H]2N(C)c3ccc(OC)cc3[C@@]23C[C@@H](C(=O)OC)N(C(=O)c2ccc(Br)cc2)C3=N1`, the inhibition is 6.3% (inactive).

Regarding `CCC1(C)Cc2nc3sc(C(=O)O)c(N)c3cc2CO1` (configuration not stated), the inhibition is 23.8% (inactive).

Take `COc1ccc2[nH]c(=O)c(CN(Cc3nnnn3Cc3ccco3)C3CCCCC3)cc2c1`: the inhibition is 1.1% (inactive).

Take `COc1ccc(OC)c(C2CC(=O)N3CN(c4ccccc4F)CSC3=C2C#N)c1` (configuration not stated): the inhibition is 29.3% (inactive).

As for `O=C(OC1CCCCC1)c1ccc2c(c1)C1C=CCC1C(C(=O)O)N2` (configuration not stated), the inhibition was 74.8% (active).

What is called inhibition is the drop in the measured response relative to a control, in per cent.
